# PubChem BioAssay AID1508602 (The Scripps Research Institute Molecular Screening Center, 2020)
# The campaign covered roughly 650,000 compounds. About 6,800 (1%) were called active. No stated cut-off is given here; in the data, active means activation above about 4.9%; inactive means the rest. Shown is part of a subset that was picked to be rich in actives.
# Target: G-protein coupled receptor 151 (Homo sapiens) (UniProt Q8TDV0)
# Assay: activates the human receptor GPR151, primary screen, cell-based, PathHunter beta-arrestin, luminescence (AID 1508602);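 further: 0% = median of compound wells and 100% = cells with positive control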
# Conditions: PathHunter beta-arrestin GPR151 cells, at 11.2 µM, hits give high values
# Chain of G-protein coupled receptor 151 (Homo sapiens) (Q8TDV0 whole entry, looked up): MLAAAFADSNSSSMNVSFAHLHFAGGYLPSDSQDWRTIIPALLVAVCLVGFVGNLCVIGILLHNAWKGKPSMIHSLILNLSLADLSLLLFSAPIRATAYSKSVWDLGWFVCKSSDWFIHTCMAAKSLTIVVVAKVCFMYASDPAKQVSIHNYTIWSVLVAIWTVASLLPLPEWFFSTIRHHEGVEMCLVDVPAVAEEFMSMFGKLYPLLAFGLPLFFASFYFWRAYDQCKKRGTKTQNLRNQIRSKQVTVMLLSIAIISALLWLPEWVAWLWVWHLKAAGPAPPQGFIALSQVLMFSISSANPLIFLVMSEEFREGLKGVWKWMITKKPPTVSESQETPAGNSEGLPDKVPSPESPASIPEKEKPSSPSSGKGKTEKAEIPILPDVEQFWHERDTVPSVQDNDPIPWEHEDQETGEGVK
row,Compound,activation
1,c1ccc(CSc2ncnc3sc4c(c23)CCCC4)cc1,3.13% (inactive)
2,CCn1c(COc2ccccc2OC)nnc1SCC(=O)NC,1.05% (inactive)
3,COCCOC(=O)C1=C(N)OC2=C(C(=O)CC(C)(C)C2)C1c1ccc(F)c(F)c1 (stereo not given),0.277% (inactive)
4,COc1ccccc1C1CCCN1C(=O)C1CC(Cc2ccc(F)cc2)=NO1 (stereo not given),1.31% (inactive)
5,Cc1sc2nc(Cc3ccccc3)[nH]c(=O)c2c1C,0.303% (inactive)
6,O=C1OC(c2ccc(Br)cc2)=N/C1=C\c1cc(Br)cs1,-0.409% (inactive)
7,Cc1cccc(-n2nc3c(c2NC(=O)CCC2CCCC2)CS(=O)(=O)C3)c1C,-0.834% (inactive)
8,C=CCc1cccc(/C=N/NC(=O)CCC(=O)Nc2ccc(Br)cc2)c1O,7.12% (active)
9,O=C(Cn1nc(-c2ccc3c(c2)OCCO3)ccc1=O)Nc1cccc(C(=O)NC2CC2)c1,0.799% (inactive)
10,CCN(CC)C(=O)C1CCCN(c2nc3ncnc(NCCc4ccc(OC)cc4)c3[nH]2)C1 (stereo not given),0.885% (inactive)
11,O=C(Nc1ccc(NC(=O)c2cccc3c(Br)cccc23)cc1)c1ccco1,34.7% (active)
12,COc1cccc(CCNC(=O)CCc2nnc(COc3ccccc3)o2)c1,-0.583% (inactive)
13,CCOc1ccc(NC(=O)COc2cc(C)c(Cl)c(C)c2)cc1,-0.356% (inactive)
14,CSc1ccc(/C=N/NC(N)=S)cc1,0.328% (inactive)
15,CCn1c(NCCO)nc2ccccc21,1.96% (inactive)
16,CNC(=O)c1ccc(CN(c2ccc(C)c(C)c2)S(C)(=O)=O)cc1,0.29% (inactive)
17,C=CCn1c(=O)c2ccc(C(=O)NCc3ccc4c(c3)OCO4)cc2n(CC(N)=O)c1=O,10.5% (active)
18,COc1ccc(OC)c(/C=N/n2nnnc2N)c1,8.6% (active)
19,Cc1cncc2cccc(N3CCN(C(=O)C(N)c4ccc(Br)cc4)CC3)c12 (stereo not given),1.97% (inactive)
20,CN1CC(=O)N2CCN(C(=O)OCc3ccccc3)C[C@@H]2C1=O,5.14% (active)
21,COCCn1c(C)cc(C(=O)COC(=O)C2COc3ccccc3O2)c1C (stereo not given),0.229% (inactive)
22,CCCNC(=O)c1ccc(Cl)cc1[N+](=O)[O-],1.13% (inactive)
23,Cc1ccc(Cl)cc1NC(=O)CSc1nnc(-c2ccc(N)cc2)n1C,0.746% (inactive)

row,Compound,activation
1,COc1ccc(N2C(=O)CSC2c2cccc(Cl)c2Cl)cc1Cl (stereo not given),0.734% (inactive)
2,Cc1ccc(-c2nnc(N3CCOCC3)c3ccccc23)cc1S(=O)(=O)N1CCN(C)CC1,5.54% (active)
3,CC(=O)Nc1ccc(S(=O)(=O)NC2(C(F)(F)F)C(=O)NC(C)=C2C#N)cc1 (stereo not given),0.355% (inactive)
4,O=C(Cc1ccccc1)N/N=C/c1ccc([N+](=O)[O-])cc1,-0.27% (inactive)
5,COc1cc2ccccc2cc1C(=O)Nc1ccc2c3c(cccc13)CC2,1.02% (inactive)
6,CCn1c(SCC(=O)Nc2ccccc2Cl)nnc1-c1ccccc1N,0.603% (inactive)
7,O=C(Nc1ccc(Br)cc1Cl)N1CCN(c2ncccn2)CC1,-0.59% (inactive)
8,O=C(Nc1ccc2oc(-c3ccc(F)cc3)nc2c1)c1ccc([N+](=O)[O-])cc1,0.435% (inactive)
9,O=C(NNC(=O)C1CCCN(S(=O)(=O)c2cccc(Cl)c2)C1)C1CC1 (stereo not given),0.674% (inactive)
10,CC(C(=O)O)c1ccc(NC(=O)OC(C)(C)C)cc1 (stereo not given),-1.31% (inactive)
11,COc1ccc(NC(=O)Cn2c(=O)n(-c3ccc(F)cc3)c(=O)c3sccc32)cc1,-0.363% (inactive)
12,COC(=O)C1=CN(Cc2ccc(F)cc2)C=C(C(=O)OC)C1c1ccc(OC)c(OC)c1,-0.344% (inactive)
13,COc1ccccc1C1CCCN1C(=O)C1CCN(c2nc(C)c3ccccc3n2)CC1 (stereo not given),11.3% (active)
14,Cc1cccc(-n2nc3c(c2NC(=O)CCC2CCCCC2)CS(=O)(=O)C3)c1C,5.19% (active)
15,COc1ccc(N2C(=O)C3CCCN3C2c2cc(OC)c(OC)cc2OC)cc1 (stereo not given),-1.11% (inactive)
16,COc1cccc(/C=C2/C(=O)NC(=O)N(c3ccccc3F)C2=O)c1,4.98% (active)
17,CCOc1ccc(C(c2sc3nc(C)nn3c2O)N2CCCC2)cc1OC (stereo not given),0.827% (inactive)
18,O=C(CCn1cnc2c(cnn2-c2ccc(F)cc2)c1=O)NCCC1=CCCCC1,7.05% (active)
19,COc1cccc(C=O)c1OC(=O)c1ccc(Cl)c([N+](=O)[O-])c1,1.65% (inactive)
20,COc1cccc(-c2ccccc2NC(=O)C2CCN(C3CCOCC3)CC2)c1,0.21% (inactive)
21,CCOC(=O)c1cc[n+](CC(=O)c2ccc(NC(=O)c3ccccc3)cc2)cc1,-2.71% (inactive)
22,O=C1c2ccccc2C(=O)C1(Nc1ccc(-c2ccccc2)cc1)c1ccccc1,0.902% (inactive)
23,O=C1NC(=O)C(=Cc2cc([N+](=O)[O-])cc(Br)c2O)C(=O)N1,0.835% (inactive)

row,Compound,activation
1,CCC(CC)C(=O)Nc1cccc(C(=O)N2CCCC2)c1,5.74% (active)
2,CSc1nc2sccn2c(=O)c1C(=O)NC(C)CO (stereo not given),-0.408% (inactive)
3,Cc1cccc(CNc2nc3nc(C)cc(C)n3n2)c1,-0.819% (inactive)
4,COc1cccc(-c2nc3cc(NC(=O)c4cncc(Br)c4)ccc3o2)c1,-0.0884% (inactive)
5,N#Cc1ccc(N2CCN(CCCNC(=O)Nc3ccccc3)CC2)cc1,5.03% (active)
6,O=C(NCCc1ccsc1)c1ccccc1Cl,-3.26% (inactive)
7,COc1cc(CN2CCN(C3CCCC3)C(CCO)C2)cc(OC)c1OC (stereo not given),-0.445% (inactive)
8,N#Cc1c(-c2ccc(F)cc2)cc(-c2ccccc2)nc1SCCOc1ccccc1,-0.0587% (inactive)
9,CNC(=O)Cn1ncc2c3ccccc3n(Cc3ccccc3)c2c1=O,0.452% (inactive)
10,C=CCN(c1ccc(C(=O)Nc2cc(C)cc(C)c2)cc1)S(C)(=O)=O,-0.236% (inactive)
11,Cc1ccc(C(C)C)c(OCCNC(=O)c2cccs2)c1,0.446% (inactive)
12,COc1cc(Nc2ccnc(Nc3ccncc3)n2)cc(OC)c1OC,1.57% (inactive)
13,O=C(NCCc1c[nH]c2ccccc12)c1cccs1,-0.507% (inactive)
14,Cc1ccc(-c2noc(CNC(=O)c3cc(C)ccc3C)n2)cc1,0.749% (inactive)
15,O=C(Nc1ccc(S(=O)(=O)Nc2ncccn2)cc1)c1cncc(Br)c1,-0.902% (inactive)
16,O=C(Nc1cccc(Oc2ccc(C(=O)O)c(C(=O)O)c2)c1)c1cccs1,-1.23% (inactive)
17,COc1ccc(NC(=O)Cn2c(-c3ccc(OC)cc3)cn(-c3ccc(C)cc3)c2=O)cc1,7.86% (active)
18,CCOC(=O)c1cnc2c(OC)cccc2c1Nc1ccc(Oc2ccccc2)cc1,-0.414% (inactive)
19,CCc1ccc(N2N=C(C)/C(=C\c3ccc(-c4ccc5c(c4)C(=O)NC5=O)o3)C2=O)cc1,6.36% (active)
20,COc1ccc(/C=C/C(=O)NCCSc2ccccn2)cc1,-0.668% (inactive)
21,Cc1ccc(-c2nc(CCNC(=O)c3cccs3)cs2)cc1,-1.14% (inactive)
22,CCOc1ccc(CCn2c(-c3ccccc3)cn3c4c(=O)n(C)c(=O)n(C)c4nc23)cc1OCC,0.226% (inactive)
23,CCOc1ccc(NC(=O)N(CC(C)C)CC(C)C)cc1,-1.58% (inactive)

row,Compound,activation
1,CCC(=O)Nc1ccc(C(=O)c2ccccc2)cc1NC(=O)CC,0.269% (inactive)
2,COc1ccc(-c2noc(-c3ccc(Br)cc3)n2)cc1,-0.475% (inactive)
3,O=[N+]([O-])c1ccc2ncnc(Nc3cccc(C(F)(F)F)c3)c2c1,5.31% (active)
4,CCCn1c(=N)c(C(=O)NC2CCCCC2)cc2c(=O)n3cccc(C)c3nc21,-0.974% (inactive)
5,Cc1nc2cc(C(=O)NCc3ccc4c(c3)OCO4)ccc2n1-c1ccc(OCc2ccccc2)cc1,9.26% (active)
6,CCCOc1ccc([N+](=O)[O-])cc1C=C1C(=O)NC(=O)NC1=O,5.32% (active)
7,O=C(Cn1nnc(-c2ccccc2)n1)N/N=C/c1c(O)ccc2ccccc12,1.41% (inactive)
8,Cc1ccccc1-n1nc2c(c1NC(=O)C1CC1)CSC2,1.82% (inactive)
9,c1ccc(Nc2cc(NCc3ccc4c(c3)OCO4)ncn2)cc1,-0.773% (inactive)
10,CNC(=O)CSc1nc2c(c(=O)n(C)c(=O)n2C)n1Cc1ccc(F)cc1,0.114% (inactive)
11,CC(=O)C1=C(c2ccc(C(C)(C)C)cc2)N(C(C)=O)n2cnnc2S1,0.857% (inactive)
12,Cc1c(C)c2ccc(O)c(I)c2oc1=O,0.449% (inactive)
13,COC(=O)C1(C)NC(c2ccc(C)cc2)C2C(=O)N(c3ccc(C)cc3)C(=O)C21 (stereo not given),-0.33% (inactive)
14,CCOC(=O)c1c(-c2ccc([N+](=O)[O-])cc2)csc1NC(=O)c1ccccc1,-1.07% (inactive)
15,CCOC1=C/C(=C/c2c(N)n3nc(N4CCCC4)sc3nc2=O)C=CC1=O,-1.93% (inactive)
16,c1cncc(Nc2nc(NC3CC3)c3ncn(C4CCCCC4)c3n2)c1,11.5% (active)
17,COC(=O)c1cccc(-n2c3nc(=O)[nH]c(=O)c-3cc3ccccc32)c1,-0.76% (inactive)
18,Cc1ccc(N2C(=O)CC(N3CCN(C(c4ccccc4)c4ccccc4)CC3)C2=O)c(Br)c1 (stereo not given),-0.0796% (inactive)
19,CC(=O)Oc1cccc(N2C(=O)C3C4c5ccccc5C(C)(c5ccccc54)C3C2=O)c1 (stereo not given),22.7% (active)
20,Cc1cccc(NC(=S)N(CCCN2CCCC(C)C2)Cc2cccs2)c1 (stereo not given),2.67% (inactive)
21,O=C(Nc1cccc(NC(=O)c2cccc(Cl)c2Cl)c1)c1ccco1,-0.952% (inactive)
